In publication PMC12820563, “FoxP3 forms a head-to-head dimer in vivo and stabilizes its multimerization on adjacent microsatellites”:
The full ranking holds about 16,000 sequences; the median of “rpm ratio (pull-down/input)” is about 0.5, and the highest 2% start at about 5.5. For the sample, the highest values were picked, then their nearest neighbours and some sequences at random.

target: T1, MBP-FoxP3dN (Mus musculus, UniProt Q99JB6 188-423); assay: PD-seq (MBP pull-down with sequencing); 20 mM Tris-HCl pH 7.5, 100 mM NaCl, 1.5 mM MgCl2, 0.4 uM protein, 0.1 uM dsDNA library, 30 min, room temperature, amylose pull-down; high values mean tight binding; conditions: protein: recombinant; tags: His6-MBP; chain copies: 2; dsDNA, one strand shown
T1 sequence: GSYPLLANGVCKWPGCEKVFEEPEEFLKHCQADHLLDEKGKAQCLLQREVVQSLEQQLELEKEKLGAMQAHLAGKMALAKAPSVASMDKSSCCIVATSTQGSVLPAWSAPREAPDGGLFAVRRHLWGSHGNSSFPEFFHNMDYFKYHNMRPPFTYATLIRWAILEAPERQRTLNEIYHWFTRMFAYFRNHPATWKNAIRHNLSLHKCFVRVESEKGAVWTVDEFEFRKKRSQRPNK
Outline: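 A fragment of mouse FoxP3 or FoxP1 without its N-terminus, carrying a His6-MBP tag and produced in E. coli, was combined at 0.4 µM with a 0.1 µM degenerate double-stranded DNA library filled in with Klenow. The mixture sat for 30 min at room temperature in Tris pH 7.5 buffer containing NaCl and MgCl2. Protein–DNA complexes were captured on amylose resin, washed three times, and the DNA was freed with proteinase K, barcoded by PCR and sequenced on Illumina. Binding is expressed as reads-per-million enrichment of pull-down over input, with replicates pooled.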

Question: “GATGATTGTTCTCCCAGCTGATGAATTGTATTATTCGAGTAAACAAATTTTCCTAATCTTTCTGTTCAAGCGCCATCTAC” was tested. Which binding signal did it give?
Answer: 5.22 RPM ratio (pull-down/input)

Question: “GATGATTGTTCTCCCAGCTGATGAATTATACCCATCGAGTAAACAAATTTTCCTAATCTTTCTGTTCAAGCGCCATCTAC” was tested. Which binding signal did it give?
Answer: 0.433 RPM ratio (pull-down/input)

Question: For “GATGATTGTTCTCCCAGCTGATGAATTACTCCAGTCGAGTAAACAAATTTTCCTAATCTTTCTGTTCAAGCGCCATCTAC”, which binding signal is on record?
Answer: 0.213 RPM ratio (pull-down/input)

Question: For “GATGATTGTTCTCCCAGCTGATGAATTTAGCAGGTCGAGTAAACAAATTTTCCTAATCTTTCTGTTCAAGCGCCATCTAC”, which binding signal is on record?
Answer: 0.708 RPM ratio (pull-down/input)

Question: How did the binding signal turn out when “GATGATTGTTCTCCCAGCTGATGAATTGTAACCATCGAGTAAACAAATTTTCCTAATCTTTCTGTTCAAGCGCCATCTAC” was run?
Answer: 1.1 RPM ratio (pull-down/input)

Question: “GATGATTGTTCTCCCAGCTGATGAATTCAAGTTTTCGAGTAAACAAATTTTCCTAATCTTTCTGTTCAAGCGCCATCTAC” was tested. Which binding signal did it give?
Answer: 0.454 RPM ratio (pull-down/input)

Question: “GATGATTGTTCTCCCAGCTGATGAATTGTTTTTGTCGAGTAAACAAATTTTCCTAATCTTTCTGTTCAAGCGCCATCTAC” was tested. Which binding signal did it give?
Answer: 4.16 RPM ratio (pull-down/input)

Question: “GATGATTGTTCTCCCAGCTGATGAATTCCCCATGTCGAGTAAACAAATTTTCCTAATCTTTCTGTTCAAGCGCCATCTAC” was tested. Which binding signal did it give?
Answer: 0.259 RPM ratio (pull-down/input)

Question: Which binding signal does the source give for “GATGATTGTTCTCCCAGCTGATGAATTCGAGATATCGAGTAAACAAATTTTCCTAATCTTTCTGTTCAAGCGCCATCTAC” here?
Answer: 0.404 RPM ratio (pull-down/input)

Question: Which binding signal does the source give for “GATGATTGTTCTCCCAGCTGATGAATTGCTTTATTCGAGTAAACAAATTTTCCTAATCTTTCTGTTCAAGCGCCATCTAC” here?
Answer: 1.09 RPM ratio (pull-down/input)

Question: “GATGATTGTTCTCCCAGCTGATGAATTTAAACGCTCGAGTAAACAAATTTTCCTAATCTTTCTGTTCAAGCGCCATCTAC” was tested. Which binding signal did it give?
Answer: 0.381 RPM ratio (pull-down/input)

Question: Which binding signal does the source give for “GATGATTGTTCTCCCAGCTGATGAATTATGCCATTCGAGTAAACAAATTTTCCTAATCTTTCTGTTCAAGCGCCATCTAC” here?
Answer: 5.9 RPM ratio (pull-down/input)

Question: Which binding signal does the source give for “GATGATTGTTCTCCCAGCTGATGAATTTTGTTGATCGAGTAAACAAATTTTCCTAATCTTTCTGTTCAAGCGCCATCTAC” here?
Answer: 7.34 RPM ratio (pull-down/input)

Question: Which binding signal does the source give for “GATGATTGTTCTCCCAGCTGATGAATTGTGCGTCTCGAGTAAACAAATTTTCCTAATCTTTCTGTTCAAGCGCCATCTAC” here?
Answer: 6.12 RPM ratio (pull-down/input)

Question: For “GATGATTGTTCTCCCAGCTGATGAATTTCTTGCCTCGAGTAAACAAATTTTCCTAATCTTTCTGTTCAAGCGCCATCTAC”, which binding signal is on record?
Answer: 0.494 RPM ratio (pull-down/input)

Question: For “GATGATTGTTCTCCCAGCTGATGAATTCACTGCTTCGAGTAAACAAATTTTCCTAATCTTTCTGTTCAAGCGCCATCTAC”, which binding signal is on record?
Answer: 0.345 RPM ratio (pull-down/input)

Question: For “GATGATTGTTCTCCCAGCTGATGAATTATGCAAATCGAGTAAACAAATTTTCCTAATCTTTCTGTTCAAGCGCCATCTAC”, which binding signal is on record?
Answer: 1.16 RPM ratio (pull-down/input)

Question: With “GATGATTGTTCTCCCAGCTGATGAATTATTTGACTCGAGTAAACAAATTTTCCTAATCTTTCTGTTCAAGCGCCATCTAC” as the sequence, how does the binding signal read?
Answer: 0.481 RPM ratio (pull-down/input)

Question: For “GATGATTGTTCTCCCAGCTGATGAATTTATGGAGTCGAGTAAACAAATTTTCCTAATCTTTCTGTTCAAGCGCCATCTAC”, which binding signal is on record?
Answer: 0.454 RPM ratio (pull-down/input)

Question: Which binding signal does the source give for “GATGATTGTTCTCCCAGCTGATGAATTTCTTTGGTCGAGTAAACAAATTTTCCTAATCTTTCTGTTCAAGCGCCATCTAC” here?
Answer: 1.03 RPM ratio (pull-down/input)

Question: Which binding signal does the source give for “GATGATTGTTCTCCCAGCTGATGAATTGTGCCATTCGAGTAAACAAATTTTCCTAATCTTTCTGTTCAAGCGCCATCTAC” here?
Answer: 6.37 RPM ratio (pull-down/input)

Question: How did the binding signal turn out when “GATGATTGTTCTCCCAGCTGATGAATTTATTGTCTCGAGTAAACAAATTTTCCTAATCTTTCTGTTCAAGCGCCATCTAC” was run?
Answer: 6.72 RPM ratio (pull-down/input)

Question: How did the binding signal turn out when “GATGATTGTTCTCCCAGCTGATGAATTAAGTGAATCGAGTAAACAAATTTTCCTAATCTTTCTGTTCAAGCGCCATCTAC” was run?
Answer: 0.328 RPM ratio (pull-down/input)

Question: For “GATGATTGTTCTCCCAGCTGATGAATTTTGCCATTCGAGTAAACAAATTTTCCTAATCTTTCTGTTCAAGCGCCATCTAC”, which binding signal is on record?
Answer: 5.66 RPM ratio (pull-down/input)

Question: How did the binding signal turn out when “GATGATTGTTCTCCCAGCTGATGAATTGTTTACCTCGAGTAAACAAATTTTCCTAATCTTTCTGTTCAAGCGCCATCTAC” was run?
Answer: 7.12 RPM ratio (pull-down/input)

Question: How did the binding signal turn out when “GATGATTGTTCTCCCAGCTGATGAATTTGATGAGTCGAGTAAACAAATTTTCCTAATCTTTCTGTTCAAGCGCCATCTAC” was run?
Answer: 0.974 RPM ratio (pull-down/input)

Question: With “GATGATTGTTCTCCCAGCTGATGAATTCATACTATCGAGTAAACAAATTTTCCTAATCTTTCTGTTCAAGCGCCATCTAC” as the sequence, how does the binding signal read?
Answer: 0.534 RPM ratio (pull-down/input)

Question: How did the binding signal turn out when “GATGATTGTTCTCCCAGCTGATGAATTGTGGCGTTCGAGTAAACAAATTTTCCTAATCTTTCTGTTCAAGCGCCATCTAC” was run?
Answer: 2.54 RPM ratio (pull-down/input)

Question: For “GATGATTGTTCTCCCAGCTGATGAATTTCCACGTTCGAGTAAACAAATTTTCCTAATCTTTCTGTTCAAGCGCCATCTAC”, which binding signal is on record?
Answer: 0.311 RPM ratio (pull-down/input)

Question: How did the binding signal turn out when “GATGATTGTTCTCCCAGCTGATGAATTAGTTTGTTCGAGTAAACAAATTTTCCTAATCTTTCTGTTCAAGCGCCATCTAC” was run?
Answer: 6.22 RPM ratio (pull-down/input)

Question: For “GATGATTGTTCTCCCAGCTGATGAATTATTGTTTTCGAGTAAACAAATTTTCCTAATCTTTCTGTTCAAGCGCCATCTAC”, which binding signal is on record?
Answer: 3.7 RPM ratio (pull-down/input)

Question: With “GATGATTGTTCTCCCAGCTGATGAATTGGTTACCTCGAGTAAACAAATTTTCCTAATCTTTCTGTTCAAGCGCCATCTAC” as the sequence, how does the binding signal read?
Answer: 0.673 RPM ratio (pull-down/input)

Question: For “GATGATTGTTCTCCCAGCTGATGAATTTATTATATCGAGTAAACAAATTTTCCTAATCTTTCTGTTCAAGCGCCATCTAC”, which binding signal is on record?
Answer: 2.18 RPM ratio (pull-down/input)

Question: For “GATGATTGTTCTCCCAGCTGATGAATTTCTGTTGTCGAGTAAACAAATTTTCCTAATCTTTCTGTTCAAGCGCCATCTAC”, which binding signal is on record?
Answer: 1.28 RPM ratio (pull-down/input)

Question: For “GATGATTGTTCTCCCAGCTGATGAATTGCCTGCGTCGAGTAAACAAATTTTCCTAATCTTTCTGTTCAAGCGCCATCTAC”, which binding signal is on record?
Answer: 0.937 RPM ratio (pull-down/input)

Question: Which binding signal does the source give for “GATGATTGTTCTCCCAGCTGATGAATTATGCTTGTCGAGTAAACAAATTTTCCTAATCTTTCTGTTCAAGCGCCATCTAC” here?
Answer: 4.71 RPM ratio (pull-down/input)
